Source: PubChem BioAssay (National Center for Advancing Translational Sciences (NCATS))
Shown are actives, neighbours in structure and some others; about 20% of the full set was active somewhere.
Pf growth 48h: inhibits P. falciparum growth in the first generation, 48 h. P. falciparum luciferase growth in erythrocytes, 48 h. Potency, µM (highest dose often 28.7 µM), actives largely listed as inhibitors. hit rate 5.9% among 310,000. AID 504832
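Parasite viability was followed by luminescence of a genomically integrated firefly luciferase. Cultures held 0.1% parasitemia at 2% hematocrit (final), incubated under 5% CO2 at 37 C.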
CHX counter: counter-screen hit for Shiga toxin inhibitors, cycloheximide; cell reporter, cycloheximide protein synthesis inhibition counterscreen; max response, %; hit rate 12% among 300,000; in the data active means max response mostly above about 13%, no sharp cut-off; inactive means mostly below about 14%; further: read at 38.3 µM for the half of the compounds with a filed dose
Shiga toxin inh: blocks Shiga toxin action in Vero cells | Vero cells, Shiga toxin protein synthesis inhibition reporter | inhibition, % at 38.7 µM | hit rate 9.2% among 290,000; in the data active means inhibition mostly above about 28%, no sharp cut-off; inactive means mostly below about 43%
Pf growth 96h: P. falciparum growth inhibition at 96 hour, primary screen for plastid delayed-death inhibitors. P. falciparum luciferase reporter growth, 96 h. Potency, µM (doses to about 28.7 µM), usual class: inhibitors. hit rate 6.9% among 320,000. AID 504834
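96 h incubation, 37 C, 5% CO2, of luciferase-reporter P. falciparum-infected RBCs (2% hematocrit, 0.05% parasitemia final) with test compounds; endpoint luminescence.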
HCMV antiviral: blocks human cytomegalovirus replication | hit rate 4.5% among 410,000 | HFF cells, HCMV-luciferase reporter, 72 h; stronger effect = lower value | AID 1259415 | activity change, negative = inhibition, % at 57.5 µM; in the data active means activity change below about -60%; inconclusive means no clear call, values can overlap the other calls; inactive means above about -39%
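Compounds were evaluated in HFFs infected with an HCMV luciferase reporter virus (MOI 1 PFU/cell). Luciferase in lysates collected 72 h post infection served as the replication measure.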
Numbers stand for hits; [ ] = remark or other dose. Unless noted, the call rests on the fitted dose curve; in most records, active means well fitted inhibition curve with a large enough effect; inconclusive means small, poorly fitted or top-dose-only effect, or another doubt; inactive means no such curve, though single readings can be large or run the other way.

What do the screens show for `Cc1cccc(OCCn2c(=O)sc3ccccc32)c1`?
Pf growth 48h: inactive; CHX counter: 36; Shiga toxin inh: 79; Pf growth 96h: inactive; HCMV antiviral: inactive

What do the screens show for `CCCCN(C)CCNC(=O)c1cc2c(=O)n(C)c3ccccc3c2n1C`?
HCMV antiviral: inactive

How did Cc1ccc(S(=O)(=O)N2CCN(C(C)C(=O)N3CCCc4ccccc43)CC2)cc1 (centres undefined) do in these assays?
Pf growth 48h: inconclusive; CHX counter: inactive; Shiga toxin inh: inactive; Pf growth 96h: inconclusive; HCMV antiviral: inactive

How did Cc1cc(C)c(S(=O)(=O)c2cccc(Cl)c2)c(Cl)n1 do in these assays?
Pf growth 48h: 10µM; CHX counter: inactive; Shiga toxin inh: inactive; Pf growth 96h: inconclusive; HCMV antiviral: inactive

How did O=C(CSc1nc2ccccc2c(=O)n1-c1ccc(F)cc1)Nc1cc(S(=O)(=O)N2CCOCC2)ccc1Cl do in these assays?
Pf growth 48h: 6.6µM; CHX counter: inactive; Shiga toxin inh: inactive; Pf growth 96h: 3.7µM; HCMV antiviral: inactive

What do the screens show for `COc1ccc(-c2coc3c(CN4CCCCC4C)c(O)ccc3c2=O)cc1` (centres undefined)?
Pf growth 48h: inconclusive; CHX counter: inactive; Shiga toxin inh: inactive; Pf growth 96h: inconclusive; HCMV antiviral: inconclusive

Results for CCOc1ccc(CN(C(=O)c2ccco2)C2CCS(=O)(=O)C2)cc1 (centres undefined) ?
Pf growth 48h: inactive; CHX counter: inactive; Shiga toxin inh: inactive; Pf growth 96h: inactive; HCMV antiviral: inactive

What do the screens show for `Cc1ccc(C(=O)Nc2ccc(Cl)cc2C(F)(F)F)c(Cl)c1`?
Pf growth 48h: inactive; CHX counter: 30.7; Shiga toxin inh: 56.1; Pf growth 96h: inactive; HCMV antiviral: inactive

What do the screens show for `Nc1nnc(SCC(=O)OCC(=O)NC23CC4CC(CC(C4)C2)C3)s1`?
Pf growth 48h: 13µM; CHX counter: inactive; Shiga toxin inh: inactive; Pf growth 96h: inactive; HCMV antiviral: inconclusive

What do the screens show for `COc1ccc(C2CC(=O)Oc3cc4c(cc32)OCO4)cc1` (centres undefined)?
CHX counter: inactive; Shiga toxin inh: inactive; HCMV antiviral: inactive

How did COc1ccccc1CCC(=O)NNC(=O)Cn1nc(C)cc1C do in these assays?
HCMV antiviral: inactive

What do the screens show for `COc1ccc2c3c([nH]c2c1)[C@@H](CO)N(C(=O)c1ccccc1)CC31CN(C(=O)CC2CC2)C1`?
HCMV antiviral: inactive

How did O=[N+]([O-])c1ccc(NC(=S)N2CCCC2)cc1 do in these assays?
Pf growth 48h: inactive; CHX counter: inactive; Shiga toxin inh: inactive; Pf growth 96h: inactive; HCMV antiviral: inactive

Results for O=C(Nc1ccc2nc(-c3ccco3)c(-c3ccco3)nc2c1)N1CCCCCC1 ?
Pf growth 48h: inconclusive; CHX counter: inactive; Shiga toxin inh: inactive; Pf growth 96h: inactive

How did Cc1cc(C(=O)NCC(c2ccco2)N2CCCC2)c2ccccc2n1 (centres undefined) do in these assays?
Pf growth 48h: inconclusive; Pf growth 96h: 10µM; HCMV antiviral: inactive

How did COc1ccc(CC(=O)N/N=C/c2cccs2)cc1OC do in these assays?
Pf growth 48h: inconclusive; CHX counter: inactive; Shiga toxin inh: inactive; Pf growth 96h: inactive; HCMV antiviral: inactive

What do the screens show for `OC(COC(c1ccc(Cl)cc1)c1ccc(Cl)cc1)CN1CCc2ccccc2C1` (centres undefined)?
Pf growth 48h: inconclusive; CHX counter: inactive; Shiga toxin inh: inactive; Pf growth 96h: 2.62µM; HCMV antiviral: inactive

Results for CCCCC(=O)NC(c1ccc(C(C)C)cc1)c1ccc2cccnc2c1O (centres undefined) ?
Pf growth 48h: 1.7µM; CHX counter: inactive; Shiga toxin inh: inactive; Pf growth 96h: inactive; HCMV antiviral: -103

What do the screens show for `O=C(NNC(=O)C1CC=CCC1)c1ccccc1O` (centres undefined)?
Pf growth 48h: inactive; CHX counter: 18; Shiga toxin inh: inactive; Pf growth 96h: inconclusive; HCMV antiviral: inactive

Results for CC(=O)N1CCc2c(sc3c2c(=O)n(CCc2ccccc2)c(=O)n3Cc2ccccc2C)C1 ?
HCMV antiviral: inactive

How did O=C(OCc1cnc(Cl)s1)c1ccccc1Cl do in these assays?
Pf growth 48h: inactive; CHX counter: 16; Shiga toxin inh: inactive; Pf growth 96h: inactive; HCMV antiviral: inactive

How did Cc1nnc(SCc2ccccn2)n(N)c1=O do in these assays?
Pf growth 48h: inactive; CHX counter: inactive; Shiga toxin inh: inactive; Pf growth 96h: inactive; HCMV antiviral: inactive

What do the screens show for `Cc1nn2cc(-c3ccccc3)nc2s1`?
Pf growth 48h: inactive; CHX counter: 32; Shiga toxin inh: inactive; Pf growth 96h: inactive[5.75 µM]; HCMV antiviral: inactive

Results for CNC(=O)c1ccc(-n2nc(C)cc2-c2ccccc2)cc1 ?
Pf growth 48h: 1.65µM; CHX counter: inactive; Shiga toxin inh: inactive; Pf growth 96h: inconclusive; HCMV antiviral: inactive

How did CCC12CN3CCN(CC(C3)/C1=N\NC(=O)c1ccc(F)cc1)C2 do in these assays?
Pf growth 48h: inactive; CHX counter: inactive; Shiga toxin inh: inactive; Pf growth 96h: inconclusive; HCMV antiviral: inactive

How did O=C1NC(Cc2ccccc2)c2nc3ccc(Cl)cc3c(=O)n2-c2cc3ccccc3cc21 (centres undefined) do in these assays?
HCMV antiviral: inactive

Results for Cc1nn(-c2ccccc2)c(C)c1/C=N/n1c(-c2ccc(Cl)cc2)n[nH]c1=S ?
Pf growth 48h: inactive; CHX counter: inactive; Shiga toxin inh: inactive; Pf growth 96h: inactive; HCMV antiviral: inconclusive

What do the screens show for `CC(=O)c1cccc(NC(=O)[C@H](Cc2ccccc2)N2Cc3ccccc3C2=O)c1`?
HCMV antiviral: inactive

What do the screens show for `Cc1ccc(-n2ncc3c(NNC(=O)c4ccco4)ncnc32)cc1C`?
Pf growth 48h: inconclusive; CHX counter: 24.7; Shiga toxin inh: 56.3; Pf growth 96h: inconclusive; HCMV antiviral: inactive

What do the screens show for `CCCN(C(=O)COC(=O)Cn1c(=O)oc2ccccc21)c1c(N)n(Cc2ccccc2)c(=O)[nH]c1=O`?
Pf growth 48h: inactive; Pf growth 96h: inactive; HCMV antiviral: inactive

Results for O=C(Nc1cccc2ncccc12)c1cccc(Br)c1 ?
Pf growth 48h: inactive; CHX counter: inactive; Shiga toxin inh: inactive; Pf growth 96h: inconclusive; HCMV antiviral: inactive

Results for COc1ccc(-c2cc(=O)oc3cc(OCC(=O)N4C[C@H]5C[C@@H](C4)c4cccc(=O)n4C5)ccc23)cc1 ?
Pf growth 48h: inconclusive; CHX counter: inactive; Shiga toxin inh: inactive; Pf growth 96h: inconclusive; HCMV antiviral: inactive

How did O=C(C[n+]1cc(-c2ccc(Br)cc2)n2c1CCCCC2)c1ccccc1 do in these assays?
Pf growth 48h: 1.65µM; CHX counter: inactive; Shiga toxin inh: inactive; Pf growth 96h: inconclusive; HCMV antiviral: inconclusive

What do the screens show for `COc1cc(CN2C[C@@H](CO)O[C@@H](n3cnc4c(NCc5ccco5)ncnc43)C2)cc(OC)c1OC`?
HCMV antiviral: inactive
